Compound activity as filed in PubChem BioAssay.
Most compounds without a hit are left out; they make up all but 3.1% or so of the library.
S16 F2sN tox: Cell viability qHTS assay in S16 Pmp22-F2sN cells. S16 Pmp22-F2sN Schwann cells viability, CellTiter-Glo, 24 h. Potency, µM (top dose mostly 57.5 µM), for the others: top-dose activity change, negative = cytotoxicity, most hits filed as cytotoxic. 0.48% of 43,000 active; note: potency is the fitted concentration of half-maximal effect; % is set by controls: 0 for no effect and ±100 for the full control effect; nearly all actives have a fitted effect of over 65% in size
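S16 Schwann cells carrying the Pmp22-F2sN reporter, seeded in 1536-well format, were exposed to library compounds for 24 h at 37C. Viability was read as CellTiter-Glo luminescence after 15 min at room temperature.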
p53null 39C kill: qHTS Screen for Compounds that Selectively Target Cancer Cells with p53 Mutations: Cytotoxicity of p53 Null Cells at the Nonpermissive Temperature | 0.97% of 55,000 active | H1299 p53-null (neo) cells, 39C, ATPlite viability, 24 h | AID 904, 2007 | Potency, µM (titrated, usually from 46.1 µM), inactives show at the highest dose activity, negative = cell killing, most hits filed as cytotoxic;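 note: potency is the fitted concentration of half-maximal effect; 0% = DMSO only and -100% = full killing by 100 µM tamoxifen; nearly all actives have a fitted effect of over 50% in size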
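ATP-luminescence viability readout (ATPlite, 20 min RT) after 24 hr compound treatment at 39C of H1299-neo or H1299-p53A138V cells; titration up to 46 uM; normalized to DMSO and 100 uM tamoxifen; Hill-fit AC50.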
mTORC1 inh: Acumen qHTS Assay for Inhibitors of the mTORC1 Signaling Pathway in MEF (Tsc2-/-, p53-/-) Cells: Sytravon; Potency, µM (titrated, usually from 38.3 µM), for the others: top-dose activity change, negative = inhibition, usual class: inhibitors; 0.78% of 44,000 active; AID 493208, 2011; Tsc2-/- p53-/- MEF, phospho-rpS6 immunofluorescence/PI, 24 h;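 note: potency is the fitted concentration of half-maximal effect; plate controls were DMSO for no effect and rapamycin for full effect; nearly all actives have a fitted effect of over 50% in size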
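Tsc2-/-, p53-/- mouse embryonic fibroblasts (empty-vector line) exposed to compound 24 hrs at 37 C, fixed, immunostained for phospho-rpS6 and counterstained with propidium iodide. Acumen laser scanning gives % positive cells from Alexa 488/PI ratio, thresholded using 7.5 nM rapamycin; PI count gives viability.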
PMP22 txn: Cell-based coincidence reporter assay to measure PMP22 gene transcription in S16 Pmp22-F2sN cells - Primary screen; S16 Pmp22-F2sN Schwann cells (luciferase reporters placed in the Pmp22 gene), FLuc/NLuc coincidence luminescence, 24 h; 2% of 43,000 active; Potency, µM (highest dose often 57.5 µM), for inactives: top-dose activity change, negative = inhibition, hits mostly inhibitors; active = clear falling dose curves in both reporters; inconclusive = both reporters move, but less clearly or upward; inactive = either reporter flat; the % is the NLuc reporter signal; note: potency is the fitted concentration of half-maximal effect; % is set by controls: 0 for no effect and ±100 for the full control effect
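Transcriptional readout in edited S16(c9) cells: two luciferases reported from the Pmp22 locus, measured in turn after 24 h compound incubation.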
p53null 32C tox: qHTS Screen for Compounds that Selectively Target Cancer Cells with p53 Mutations: Cytotoxicity of p53 Null Cells at the Permissive Temperature. H1299-neo p53 null cells, ATP luminescence, 24 h, 32C. 0.62% of 55,000 active. Potency, µM (highest dose often 46.1 µM), inactives show at the highest dose activity change, negative = cytotoxicity, hits mostly cytotoxic. AID 903, 2007;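 note: potency is the fitted concentration of half-maximal effect; 0% = DMSO only and -100% = full killing by 100 µM tamoxifen; nearly all actives have a fitted effect of over 55% in size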
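AC50 values derive from Hill modelling of qHTS concentration-response data (up to 46 uM) in H1299-neo cells. Cells were treated 24 h at 32C following overnight attachment at 37C; viability was read as cellular ATP.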
OvCa metastasis: Primary qHTS assay for Inhibitors of ovarian cancer metastasis using an organotypic tumor microenvironment (TME) model; 0.1% of 46,000 active; SKOV3ip1-GFP adhesion/invasion on 3D omental model, fluorescence; Potency, µM (highest dose often 45.8 µM), for inactives: top-dose activity change, negative = inhibition, actives largely listed as inhibitors;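 note: potency is the fitted concentration of half-maximal effect; plate controls were DMSO wells for no effect and tomatine positive control wells for full effect; nearly all actives have a fitted effect of over 65% in size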
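A 3D layer of primary human omental fibroblasts, mesothelial cells, fibronectin and collagen I, grown 48 hr, received SKOV3ip1-GFP cells in serum-free medium plus compounds at 0.36-46 umol/L. After 2 hr RT and 16 hr 37 C, fixed adherent GFP cells were counted; normalized to DMSO and tomatine.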
NLuc sat counter: Biochemical NLuc saturation counterscreen for small molecule modulators of PMP22 gene expression - Nano-Glo assay; shares compounds with PMP22 txn; 4% of 690 active; Secreted NLuc enzyme (filtered S16 cell medium), Nano-Glo luminescence; AID 1508638, 2021; Potency, µM (highest dose often 57.5 µM), for the others: at the highest dose activity change, negative = inhibition, actives largely listed as inhibitors; note: potency is the fitted concentration of half-maximal effect; % is set by controls: 0 for no effect and ±100 for the full control effect
NLuc Km ctr: Biochemical coelenterazine-based NLuc counterscreen for small molecule modulators of PMP22 gene expression - Km assay. 5% of 690 active. secreted NLuc enzyme, coelenterazine luminescence, Km conditions. shares compounds with PMP22 txn. Potency, µM (doses to about 57.5 µM), for the others: at the highest dose activity change, negative = inhibition, usual class: inhibitors; note: potency is the fitted concentration of half-maximal effect; % is set by controls: 0 for no effect and ±100 for the full control effect
FLuc ctr PMP22: Biochemical FLuc counterscreen for small molecule modulators of PMP22 gene expression; shares compounds with PMP22 txn; purified P. pyralis FLuc, luminescence, 10 min; Potency, µM (titrated, usually from 57.5 µM), without a hit: top-dose activity, negative = inhibition, hits mostly inhibitors; 690 tested, under 10 active; note: % of control where 0% means no effect
Target sequence (P08659 whole entry, looked up): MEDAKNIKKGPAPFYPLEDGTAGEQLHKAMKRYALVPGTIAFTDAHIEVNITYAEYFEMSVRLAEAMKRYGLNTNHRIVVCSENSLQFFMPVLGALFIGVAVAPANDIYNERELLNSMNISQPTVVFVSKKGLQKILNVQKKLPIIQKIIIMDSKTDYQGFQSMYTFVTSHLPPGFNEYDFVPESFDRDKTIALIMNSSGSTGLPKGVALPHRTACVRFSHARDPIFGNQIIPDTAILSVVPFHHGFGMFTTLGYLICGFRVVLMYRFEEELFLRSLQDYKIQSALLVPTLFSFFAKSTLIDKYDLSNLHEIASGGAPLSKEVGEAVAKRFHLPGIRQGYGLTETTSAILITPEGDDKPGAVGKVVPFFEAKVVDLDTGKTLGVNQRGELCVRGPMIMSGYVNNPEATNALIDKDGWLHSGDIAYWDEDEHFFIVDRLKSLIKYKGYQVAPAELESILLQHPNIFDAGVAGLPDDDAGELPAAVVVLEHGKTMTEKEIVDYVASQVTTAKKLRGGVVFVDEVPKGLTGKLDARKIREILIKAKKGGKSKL
S16 viab conf: Cell viability qHTS assay in S16 Pmp22-F2sN cells - Confirmatory screen. shares compounds with PMP22 txn. S16 Schwann cells viability, CellTiter-Glo ATP luminescence, 24 h. Potency, µM (highest dose often 57.5 µM), for the others: top-dose activity change, negative = viability loss, hits mostly cytotoxic. AID 1508641, 2021. 7% of 690 active; note: potency is the fitted concentration of half-maximal effect; % is set by controls: 0 for no effect and ±100 for the full control effect
PMP22 txn cnf: Cell-based coincidence reporter assay to measure PMP22 gene transcription in S16 Pmp22-F2sN cells - Confirmatory screen | shares compounds with PMP22 txn | S16 Schwann cells Pmp22-F2sN, dual luciferase, 24 h | Potency, µM (series often up to 57.5 µM), without a hit: at the highest dose activity change, negative = inhibition, hits mostly inhibitors | 22% of 690 active | AID 1508646, 2021; active = clear falling dose curves in both reporters; inconclusive = both reporters move, but less clearly or upward; inactive = either reporter flat; the % is the FLuc reporter signal; note: potency is the fitted concentration of half-maximal effect
PMP22 HiBiT cnf: Cell-based HiBiT reporter assay to measure PMP22 protein expression in S16 Pmp22-HiBiT cells - Confirmatory screen. Potency, µM (series often up to 27.9 µM), inactives show at the highest dose activity change, negative = inhibition, actives largely listed as inhibitors. 95 tested, under 10 active. shares compounds with PMP22 txn. S16 Schwann cells Pmp22-HiBiT, luminescence, 48 h
Target sequence (P25094 whole entry, looked up): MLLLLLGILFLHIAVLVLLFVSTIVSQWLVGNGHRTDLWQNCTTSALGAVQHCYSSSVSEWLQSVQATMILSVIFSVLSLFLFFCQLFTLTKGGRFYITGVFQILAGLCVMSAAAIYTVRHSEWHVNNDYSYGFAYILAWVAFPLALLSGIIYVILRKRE
The depositor's hits bear a star; i = inactive; ? = inconclusive; . = not tested or not shown; [ ] = another dose, or the depositor's remark. Unless noted, calls come from the whole dose curve; as a rule, active = well fitted curve in the direction sought with a large enough effect; inconclusive = small, poorly fitted or top-dose-only effect, or another doubt; inactive = no such curve, though single readings can be large; an effect the other way counts as inactive or inconclusive.

SMILES | S16 F2sN tox | p53null 39C kill | mTORC1 inh | PMP22 txn | p53null 32C tox | OvCa metastasis | NLuc sat counter | NLuc Km ctr | FLuc ctr PMP22 | S16 viab conf | PMP22 txn cnf | others
CCOc1ccc(-c2nnc(SCC(=O)NCc3ccc(C)cc3)nc2-c2ccc(OCC)c(OC)c2)cc1OC | -21% | 14% | 0% | -13% | -2% | 0% | . | . | . | . | .
Cc1c(Cl)cccc1Nc1nn2c(=O)c3ccc(C(=O)NCCC4=CCCCC4)cc3nc2s1 | -28% | -13% | -3% | ? | 9% | 2% | . | . | . | . | .
COc1cccc(-n2c(SCC(=O)Nc3c(C)cc(C)cc3C)nc3c([nH]c4ccccc43)c2=O)c1 | -1% | 17% | ? | 12µM* | 4% | -16% | -6% | -11% | 4% | 2% | ?
Cc1nnc(N2CCC(C(=O)N3CCCCC3)CC2)c2nn(-c3ccc(Cl)cc3)c(C)c12 | ? | -5% | -2% | 19µM* | 27% | 2% | -6% | 5% | -2% | -9% | ?
CC(=O)Nc1sc2c(c1-c1nc3ccccc3s1)CNC2 | . | . | . | . | . | -11% | . | . | . | . | .
COc1cccc(Cn2c(CNC(=O)c3cc([N+](=O)[O-])ccc3Cl)nc3cccnc32)c1 | 2% | 48% | -1% | 13µM* | 6% | -62% | -4% | -4% | -2% | 7% | 4%
CCOC(=O)c1ccc(NC(=O)c2nc(S(=O)(=O)Cc3ccccc3)ncc2Cl)cc1 | 5µM* | 23% | ? | 1.9µM* | -9% | ? | . | . | . | . | .
CCN(CC)S(=O)(=O)c1ccc2c(c1)c(=O)c(C(=O)NCc1ccccc1)cn2C | -1% | 13% | -8% | ? | 8% | 5% | . | . | . | . | .
COc1ccc(N(CC(=O)Nc2cc(OC)cc(OC)c2)S(=O)(=O)c2c(C)noc2C)cc1 | -20% | 7% | -1% | ? | 18% | i | . | . | . | . | .
C[C@@H](Cc1cc2c(c(C(N)=O)c1)N(CCCO)CC2)NCCOc1ccccc1OCC(F)(F)F | . | . | . | . | . | -2% | . | . | . | . | .
CCc1ccc(NC(=O)c2sc3nc(C)c(Cl)c(C)c3c2N)cc1 | -3% | -13% | -1% | ? | -22% | 39% | . | . | . | . | .
O=C1CCSc2ccc(S(=O)(=O)Nc3ccc(Cl)c(C(F)(F)F)c3)cc2N1 | 1% | -2% | 0% | -20% | -4% | i | . | . | . | . | .
COc1ccc(Br)c2c1-c1nc(NC(=O)c3cccc(C)c3)sc1C2 | -3% | -15% | -3% | 11µM* | 4% | i | ? | -19% | -13% | 3% | ? | PMP22 HiBiT cnf=33%
COc1ccc(-c2cc(C(F)(F)F)nc(-n3nc(C(F)(F)F)cc3C)n2)cc1 | 7% | 6% | ? | ? | 1% | -16% | . | . | . | . | .
Cc1ccc(S(=O)(=O)c2nc(-c3cccc(Br)c3)oc2N2CCCCCC2)cc1 | ? | -11% | -7% | -27% | 0% | 5% | . | . | . | . | .
COc1ccc(N2CCN(C(=O)c3ccc4c(c3)N(Cc3ccc(F)cc3)C(=O)c3ccccc3S4=O)CC2)cc1 (stereo not given) | 15% | ? | -8% | ? | 1% | 19% | 0.15µM* | 0.12µM* | 1% | -2% | -17%
Clc1cccc(-c2noc3ncnc(NC4CCCCC4)c23)c1 | -19% | -11% | -13% | ? | -3% | -1% | -12% | 2% | -11% | -16% | 8.2µM* | PMP22 HiBiT cnf=-6%
COc1ccc(Cl)cc1NC(=O)CSC1=Nc2ccccc2C2=NC(CCC(=O)NCc3ccco3)C(=O)N12 (stereo not given) | ? | 0% | -7% | 20µM* | 17% | 3% | ? | ? | -7% | -18% | ?
COc1ccc(NC(=O)c2nnn(Cc3nc(-c4cc(OC)c(OC)c(OC)c4)oc3C)c2C)cc1 | -2% | -4% | -10% | 9% | 6% | -6% | . | . | . | . | .
COc1ccc(C)cc1NC(=O)c1nnn(CC(=O)Nc2c(C)cccc2C)c1N | 1% | -9% | -5% | 9.2µM* | 9% | -8% | 1% | 5% | 1% | ? | ?
